Assay outcomes deposited in PubChem BioAssay by National Center for Advancing Translational Sciences (NCATS).
PNC inhibitor – High Content Assay for Compounds that inhibit the Assembly of the Perinucleolar Compartment | 140,000 tested, 3.1% active | AID 2417, 2010 | PC3M PTB-GFP, PNC prevalence imaging, 16 h; hits give low values | activity change (PNC), negative = inhibition, % at 10 µM;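 active = readout at or below -70, meaning at least 70% loss of cells showing the perinucleolar compartment, a nuclear body marking cancer cells; inconclusive = readout between -30 and a set limit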;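 also: plate controls were DMSO wells for no effect and camptothecin positive control wells for full effect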
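PC3M cells stably expressing PTB-GFP, 750–1000 cells/well, treated 16 h at 37 °C with compound (23 nl of library stock), in duplicate. After paraformaldehyde fixation and Hoechst stain, imaged at 20x; PNC prevalence scored by image analysis.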
ALOX12 inhib – qHTS Assay for Inhibitors of 12-hLO (12-human lipoxygenase); Polyunsaturated fatty acid lipoxygenase ALOX12 (Homo sapiens), P18054; purified 12-hLO, xylenol orange hydroperoxide absorbance; Potency, µM (top dose mostly 57.1 µM), for inactives: at the top dose activity change, negative = inhibition, hits mostly inhibitors; 150,000 tested, 0.12% active; also: potency is read from the fitted curve at half-maximal effect; nearly all actives have a fitted effect of over 55% in size
Target sequence (P18054 whole entry, looked up): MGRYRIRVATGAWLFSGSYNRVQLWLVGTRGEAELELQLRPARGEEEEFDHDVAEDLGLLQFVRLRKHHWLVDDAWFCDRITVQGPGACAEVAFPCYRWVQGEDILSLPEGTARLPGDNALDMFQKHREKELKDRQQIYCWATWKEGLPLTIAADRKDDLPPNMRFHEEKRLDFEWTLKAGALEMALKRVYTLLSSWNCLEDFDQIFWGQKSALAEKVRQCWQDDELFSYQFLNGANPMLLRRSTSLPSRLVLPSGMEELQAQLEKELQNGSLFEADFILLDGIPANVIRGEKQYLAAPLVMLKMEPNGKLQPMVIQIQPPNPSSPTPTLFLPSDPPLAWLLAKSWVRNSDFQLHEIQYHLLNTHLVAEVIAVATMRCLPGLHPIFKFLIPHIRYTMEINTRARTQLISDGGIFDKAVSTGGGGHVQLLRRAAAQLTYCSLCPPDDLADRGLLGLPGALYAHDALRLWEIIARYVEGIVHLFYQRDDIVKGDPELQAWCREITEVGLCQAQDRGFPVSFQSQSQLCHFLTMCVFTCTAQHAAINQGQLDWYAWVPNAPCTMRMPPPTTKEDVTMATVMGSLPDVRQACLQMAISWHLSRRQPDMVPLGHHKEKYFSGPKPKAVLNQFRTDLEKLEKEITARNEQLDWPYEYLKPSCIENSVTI
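Hydroperoxide output read as Fe(III)-xylenol orange absorbance, 573-to-405 nm ratio, after 30 min reaction with 40 uM arachidonic acid. Enzyme: 150 nM purified human 12hLO, 15 min compound preincubation; 25 mM Hepes pH 7.0, room temperature.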
IMPase cell inh – qHTS Assay for Identifying the Cell-Membrane Permeable IMPase Inhibitors; Inositol monophosphatase 1 (Rattus norvegicus), P97697; CHO-M1 cells, IP1 accumulation, HTRF TR-FRET ratio; inhibition (IP1 accumulation), % at 46.1 µM; 120,000 tested, under 10 active; active = well fitted curve in the direction sought with a large enough effect in the signal ratio, not every such curve was filed as active; inconclusive = small, poorly fitted or top-dose-only effect, or a change in a side signal; inactive = no such curve, though single readings can be large or run the other way; the % refers to the signal ratio;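 also: cells stimulated with carbachol in lithium chloride buffer; plate controls were DMSO basal wells for no effect and reference inhibitor wells for full effect; higher means more IMPase inhibition seen as more IP1 and lower FRET ratio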
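CHO-M1, 2000 cells/well, cultured 16–30 h; cpd up to 46 uM; carbachol (50 uM solution, stimulation buffer w/ 50 mM LiCl, pH 7.4), 30 min 37C; IP-One TR-FRET, 10 min RT; Ex 320/Em 665, 620; Hill-fit AC50.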
HPGD block – qHTS Assay for Inhibitors of HPGD (15-Hydroxyprostaglandin Dehydrogenase) | 15-hydroxyprostaglandin dehydrogenase [NAD(+)] (Homo sapiens), P15428 | purified HPGD, NADH fluorescence kinetic, PGE2 substrate | Potency, µM, for the others: top-dose activity change, negative = inhibition, most hits filed as inhibitors | 150,000 tested, 4.3% active | AID 894, 2007; active = well fitted inhibition curve with a large enough effect, not every such curve was filed as active; inconclusive = small, poorly fitted or top-dose-only effect, or another doubt; inactive = no such curve, though single readings can be large or run the other way; also: potency is read from the fitted curve at half-maximal effect
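NADH formation kinetics: reaction with 30 uM PGE2 and 1 mM NAD+ (final), 20 nM enzyme, Tris-HCl pH 8 with Tween 20, after 15 min compound preincubation at room temperature. Fluorescence change, last versus first of five reads.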
15-hLO-2 inh – qHTS Assay for Inhibitors of 15-hLO-2 (15-human lipoxygenase 2) | 110,000 tested, 0.56% active | purified 15hLO-2, xylenol orange hydroperoxide absorbance | AID 881, 2007 | Potency, µM (series often up to 57.1 µM), for inactives: at the top dose activity change, negative = inhibition, most hits filed as inhibitors | Polyunsaturated fatty acid lipoxygenase ALOX15B (Homo sapiens), O15296; also: potency is read from the fitted curve at half-maximal effect; nearly all actives have a fitted effect of over 60% in size
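Enzyme 50 nM, AA 45 uM, 25 mM Hepes pH 7.5 + 0.01% Triton X-100; cpd preinc 15 min RT, rxn 90 min RT; stop/detect with 200 uM XO + 300 uM Fe(II) in 50 mM H2SO4, 30 min; A573/A405.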
IMPase Li inh – qHTS Assay for Identifying the Cell-Membrane Permeable IMPase Inhibitors: Potentiation with Lithium. CHO-M1 cells, IP1 TR-FRET (IP-One), carbachol + lithium. Potency, µM (series often up to 59.4 µM), for inactives: at the top dose activity, negative = IMPase inhibition, usual class: inhibitors. 210,000 tested, 0.35% active. AID 1457, 2008;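 also: IP1 builds up when IMPase is blocked and the TR-FRET signal falls; potency is read from the fitted curve at half-maximal effect; plate controls were basal vehicle for no effect and high inhibitor control for full effect; nearly all actives have a fitted effect of over 50% in size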
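CHO cells stably expressing M1 receptor (2000/well) were cultured 16–30 h, then exposed to compounds with a small lithium addition for 30 min at 37C. IP1 was measured by TR-FRET competition; AC50 from Hill fits.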
An asterisk follows results filed as active; ? = inconclusive; nt = not tested or not shown; [ ] = another dose, or the depositor's remark. This is a sample that favours compounds with a hit; in the whole collection about 5.3% have one here. Unless noted, calls follow the shape of the dose curve; as a rule, active = well fitted curve in the direction sought with a large enough effect; inconclusive = small, poorly fitted or top-dose-only effect, or another doubt; inactive = no such curve, though single readings can be large; an effect the other way counts as inactive or inconclusive. Unless noted, % is scaled to controls: 0 for no effect and ±100 for the full control effect.

SMILES | PNC inhibitor | ALOX12 inhib | IMPase cell inh | HPGD block | 15-hLO-2 inh | IMPase Li inh
CN(CCOc1ccc(-c2ccn(S(=O)(=O)c3cccc4ccccc34)n2)cc1)c1ccccn1 | -89* | -2% | 4[1.84 µM] | -14% | 3%[11.4 µM] | 41%[38.3 µM]
CN(C)c1ncc2nc(-c3ccccc3)c(=O)n(Cc3ccc(F)cc3)c2n1 | nt | nt | nt | nt | -6% | 1%
Cc1cccc(N(CC(N)=O)C2SC(=O)NC2=O)c1 (stereo not drawn) | -100* | -7% | -4 | -11% | nt | 1%
O=C(O)CCC(=O)NNC(=O)c1cccs1 | nt | nt | nt | nt | nt | -3%
Clc1ccccc1-c1nn2c(Cn3cnc4ccccc43)nnc2s1 | -5 | -7% | 7 | 14µM* | 14% | 4%[38.3 µM]
O=C(COc1ccc(Br)cc1Cl)NC1CCCCC1 | 19 | 0% | nt | 11µM* | nt | 8%
CCOC(=O)C(C(=O)OCC)C(C(=O)OCC)N1CCOCC1 (stereo not drawn) | 21 | -5% | -5 | 22µM* | -29% | 32%[38.3 µM]
O=C(COC(=O)Cc1ccccc1F)Nc1cc(S(=O)(=O)N2CCOCC2)ccc1N1CCCC1 | 48 | 3% | 2 | ? | nt | -6%
O=C(Nc1ccon1)c1ccc2c(c1)OCO2 | ? | -2% | ? | 18µM* | 6% | ?
CCC/C=C(\CCC)C(NS(=O)(=O)c1ccc(C(F)(F)F)cc1)c1ccc(C(=O)OC)cc1 (stereo not drawn) | nt | 0% | nt | -10% | -6% | 0%
CCOC(=O)C(=O)C1=C(N2CCOCC2)/C(=C\c2cccc([N+](=O)[O-])c2)CC1 | -22 | -12% | 16 | 32µM* | nt | 21%
CCOC(=O)C1(CC/C(C)=N\NC(N)=O)CC(C)(C)OC1=O (stereo not drawn) | 4 | -1% | nt | 2% | nt | 2%
COc1ccc(C=O)cc1OS(=O)(=O)c1ccccc1[N+](=O)[O-] | ? | 1% | nt | 20µM* | nt | -5%
c1ccc(Cc2nn3c(Cn4nnc5ccccc54)nnc3s2)cc1 | -15 | -4% | -3 | 20µM* | -13% | 7%[38.3 µM]
CCOc1ccccc1NC(=O)c1sc2nc(-c3ccc(OC)cc3)ccc2c1N | nt | nt | -6 | nt | nt | nt
Cc1cc(C)nc(Sc2ccc(C=O)cc2[N+](=O)[O-])n1 | nt | nt | nt | nt | nt | 3%
CC(C)(C)NC(=O)CCSc1nc(-c2ccc3c(c2)OCO3)cc(C(F)(F)F)n1 | nt | nt | 3 | nt | nt | nt
CNC(=O)N(O)C1N(c2ccccc2)C(=S)SC1(C)C (stereo not drawn) | -5 | 9% | nt | -5% | nt | -3%
CC(C)C(OC(=O)c1cc2occc2n1C)C(=O)NCc1ccc2c(c1)OCO2 (stereo not drawn) | -4 | -14% | 6 | 13µM* | -3% | -4%[38.3 µM]
Cc1cc(C)cc(NC(=S)NCc2cccs2)c1 | 6 | -4% | nt | 14µM* | nt | 5%
O=C(NCCO)/C(=C/c1cccc([N+](=O)[O-])c1)NC(=O)c1ccco1 | nt | nt | nt | nt | nt | 13%
COc1ccc(NC(=O)COC(=O)CCCOc2ccc(Cl)cc2Cl)cc1Cl | 26 | -3% | nt | 28µM* | nt | 0%
COc1cc(SC)ccc1C(=O)N1CCN(c2ccccc2)CC1 | nt | nt | nt | nt | nt | -1%
CCN(CC)C(=O)c1sc2nc(-c3ccc(OC)cc3)cn2c1C | 15 | 0% | 1 | 14µM* | 4% | 0%[38.3 µM]
COCCNC(=O)CCc1nc(-c2ccccc2)no1 | 30 | 0% | -4 | 16µM* | 5% | 3%[38.3 µM]
Cc1ccc(-c2cc(-c3ccc(F)cc3)c(C#N)c(N)n2)o1 | -6 | ? | nt | ? | nt | -14%
Cn1c(N)c(C(=O)COC(=O)c2ccnc3ccccc23)c(=O)n(C)c1=O | -85* | -9% | nt | ? | -5% | ?
O=C(NCCc1ccncc1)Nc1ccccc1 | -100* | -3% | 6 | -15% | nt | 0%
COc1cc(C(=O)NC(=S)Nc2ccc3c(c2)C(=O)N(C)C3=O)cc(OC)c1OC | 9 | 0% | nt | -4% | nt | -7%
